This note sets out measurements from article PMC7862700, “An all-to-all approach to the identification of sequence-specific readers for epigenetic DNA modifications on cytosine”.

Common to all, as to test: DAPPL (digital affinity profiling via proximity ligation, sequencing); 10 mM Tris-HCl pH 7.5, 50 mM NaCl, 1 mM DTT, 4% glycerol, room temperature, 30 min; GST-TFs on glutathione beads, 16-mer random dsDNA library, 0.1% formaldehyde crosslink after washing; high values mean tight binding
What all share (settings): protein: recombinant; tags: N-terminal GST; dsDNA, one strand shown

In experiment [1] the target is T1, FLI1 (Homo sapiens, UniProt Q01543 1-452).
T1 sequence: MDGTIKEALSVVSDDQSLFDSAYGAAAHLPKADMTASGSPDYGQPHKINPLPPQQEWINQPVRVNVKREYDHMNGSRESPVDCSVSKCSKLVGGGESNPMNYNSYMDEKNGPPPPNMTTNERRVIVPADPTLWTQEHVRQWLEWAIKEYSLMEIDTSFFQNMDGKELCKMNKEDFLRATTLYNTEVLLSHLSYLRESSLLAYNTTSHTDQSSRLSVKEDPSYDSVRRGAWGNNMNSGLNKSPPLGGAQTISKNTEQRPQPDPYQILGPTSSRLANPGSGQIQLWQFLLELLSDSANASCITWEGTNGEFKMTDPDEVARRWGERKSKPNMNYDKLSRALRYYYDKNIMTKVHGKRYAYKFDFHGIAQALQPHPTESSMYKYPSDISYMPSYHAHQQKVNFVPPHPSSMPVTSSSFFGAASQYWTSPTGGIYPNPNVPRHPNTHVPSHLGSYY
An outline of the steps: (§1)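 Human transcription factors were made in yeast as GST fusions, captured on glutathione beads and barcoded with DNA. With a tag-only sample included, the pool was incubated with 200 nmole of a random double-stranded 16-mer DNA library in Tris/NaCl/DTT/glycerol buffer at room temperature for 30 min, then crosslinked with 0.1% formaldehyde after washing, ligated by proximity, amplified and sequenced. For binding signal, each hexamer's read frequency for a factor is divided by its frequency for the tag-only sample.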

Experiment [2] concerns the target T2, GABPA (Homo sapiens, UniProt Q06546 1-454).
T2 sequence: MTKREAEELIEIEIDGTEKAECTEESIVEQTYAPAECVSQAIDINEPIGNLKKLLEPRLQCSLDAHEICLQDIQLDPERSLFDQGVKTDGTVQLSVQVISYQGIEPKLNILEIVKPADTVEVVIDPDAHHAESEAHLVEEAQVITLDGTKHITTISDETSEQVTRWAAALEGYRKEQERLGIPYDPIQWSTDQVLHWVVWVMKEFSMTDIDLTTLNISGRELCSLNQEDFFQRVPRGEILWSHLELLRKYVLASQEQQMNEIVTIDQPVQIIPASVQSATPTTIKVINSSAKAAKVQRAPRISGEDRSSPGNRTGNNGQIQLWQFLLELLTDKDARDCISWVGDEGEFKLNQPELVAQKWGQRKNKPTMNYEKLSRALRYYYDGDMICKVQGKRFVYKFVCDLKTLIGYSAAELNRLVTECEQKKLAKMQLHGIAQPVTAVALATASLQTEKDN
A digest of the protocol:
as §1

Experiment [3] addresses T3, ERG (Homo sapiens, UniProt P11308 1-479).
T3 sequence: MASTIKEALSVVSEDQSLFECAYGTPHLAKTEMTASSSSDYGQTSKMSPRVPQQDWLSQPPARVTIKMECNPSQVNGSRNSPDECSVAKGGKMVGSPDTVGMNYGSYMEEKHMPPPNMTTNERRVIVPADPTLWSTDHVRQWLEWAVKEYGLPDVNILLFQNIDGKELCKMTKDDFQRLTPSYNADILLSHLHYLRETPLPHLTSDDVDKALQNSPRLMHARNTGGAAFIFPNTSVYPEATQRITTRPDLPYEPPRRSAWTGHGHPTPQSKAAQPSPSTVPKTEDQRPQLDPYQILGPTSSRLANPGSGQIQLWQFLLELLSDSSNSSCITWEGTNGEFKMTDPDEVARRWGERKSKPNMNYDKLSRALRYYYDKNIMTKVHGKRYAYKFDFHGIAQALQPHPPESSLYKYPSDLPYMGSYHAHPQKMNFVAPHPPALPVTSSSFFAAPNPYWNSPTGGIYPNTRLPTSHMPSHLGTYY
A digest of the protocol: as §1

Experiment [4] addresses ELF1 (Homo sapiens, UniProt P32519 1-619). A digest of the protocol:
as §1

Experiment [5] deals with T4, EHF (Homo sapiens, UniProt Q9NZC4 1-300).
T4 sequence: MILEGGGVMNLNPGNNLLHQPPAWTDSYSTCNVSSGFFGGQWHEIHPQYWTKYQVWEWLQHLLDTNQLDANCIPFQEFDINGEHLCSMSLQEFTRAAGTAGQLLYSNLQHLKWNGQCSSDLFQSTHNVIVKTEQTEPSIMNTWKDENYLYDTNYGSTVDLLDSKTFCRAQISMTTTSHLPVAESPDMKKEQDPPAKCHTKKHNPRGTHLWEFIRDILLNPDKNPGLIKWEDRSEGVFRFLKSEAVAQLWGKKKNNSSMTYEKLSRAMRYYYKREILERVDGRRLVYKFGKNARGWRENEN
A digest of the protocol: as §1

Experiment [6] concerns the target SPIB (Homo sapiens, UniProt Q01892 1-262). A digest of the protocol: as §1
Experiment [7] deals with T5, ELK3 (Homo sapiens, UniProt P41970 1-407).
T5 sequence: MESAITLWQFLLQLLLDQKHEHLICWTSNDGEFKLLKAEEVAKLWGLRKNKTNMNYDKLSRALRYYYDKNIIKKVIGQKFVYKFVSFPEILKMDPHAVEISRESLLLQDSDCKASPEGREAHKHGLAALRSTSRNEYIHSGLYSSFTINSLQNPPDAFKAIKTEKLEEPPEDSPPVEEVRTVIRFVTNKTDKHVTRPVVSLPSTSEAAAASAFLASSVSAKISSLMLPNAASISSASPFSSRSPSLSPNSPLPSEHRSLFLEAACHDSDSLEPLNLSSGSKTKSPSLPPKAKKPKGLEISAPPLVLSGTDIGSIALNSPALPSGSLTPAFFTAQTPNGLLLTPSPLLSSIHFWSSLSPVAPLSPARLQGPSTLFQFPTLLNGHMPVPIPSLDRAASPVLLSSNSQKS
A digest of the protocol:
as §1

For experiment [8], the target named is T6, SPIC (Homo sapiens, UniProt Q8N5J4 1-248).
T6 sequence: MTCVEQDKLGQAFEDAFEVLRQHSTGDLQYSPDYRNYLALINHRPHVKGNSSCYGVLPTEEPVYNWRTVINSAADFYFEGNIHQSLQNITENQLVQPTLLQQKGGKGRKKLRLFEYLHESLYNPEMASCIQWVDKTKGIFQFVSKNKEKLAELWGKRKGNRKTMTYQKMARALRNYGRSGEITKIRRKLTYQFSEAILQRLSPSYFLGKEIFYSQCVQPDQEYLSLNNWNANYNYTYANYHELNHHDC
An outline of the steps:
as §1

Experiment [9] concerns the target ELF4 (Homo sapiens, UniProt Q99607 1-663). An outline of the steps:
as §1

Experiment [10] addresses T7, ELK4 (Homo sapiens, UniProt P28324-2 1-405).
T7 sequence: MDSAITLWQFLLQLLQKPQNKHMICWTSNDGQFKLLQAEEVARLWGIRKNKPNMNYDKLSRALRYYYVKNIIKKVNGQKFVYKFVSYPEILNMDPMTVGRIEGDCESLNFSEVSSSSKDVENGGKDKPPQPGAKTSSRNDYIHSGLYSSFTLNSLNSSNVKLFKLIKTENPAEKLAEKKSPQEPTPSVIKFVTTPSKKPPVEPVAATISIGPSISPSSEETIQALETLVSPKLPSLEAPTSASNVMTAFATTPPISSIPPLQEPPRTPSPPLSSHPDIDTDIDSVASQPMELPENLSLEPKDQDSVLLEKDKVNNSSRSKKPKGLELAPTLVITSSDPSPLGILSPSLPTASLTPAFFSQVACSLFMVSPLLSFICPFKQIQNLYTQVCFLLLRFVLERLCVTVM
A digest of the protocol: as §1

Experiment [11] addresses T8, ETV2 (Homo sapiens, UniProt O00321 1-342).
T8 sequence: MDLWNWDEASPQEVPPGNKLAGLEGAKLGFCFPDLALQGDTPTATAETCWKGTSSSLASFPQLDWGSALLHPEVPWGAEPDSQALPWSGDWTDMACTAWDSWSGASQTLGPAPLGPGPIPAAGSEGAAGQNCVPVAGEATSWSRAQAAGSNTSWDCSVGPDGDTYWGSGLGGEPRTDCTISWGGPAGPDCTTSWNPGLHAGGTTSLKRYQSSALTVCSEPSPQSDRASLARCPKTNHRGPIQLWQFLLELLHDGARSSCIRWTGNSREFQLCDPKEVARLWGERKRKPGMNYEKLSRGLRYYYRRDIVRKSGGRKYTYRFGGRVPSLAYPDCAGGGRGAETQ
An outline of the steps:
as §1

In experiment [12] the target is T9, ELF3 (Homo sapiens, UniProt P78545 1-371).
T9 sequence: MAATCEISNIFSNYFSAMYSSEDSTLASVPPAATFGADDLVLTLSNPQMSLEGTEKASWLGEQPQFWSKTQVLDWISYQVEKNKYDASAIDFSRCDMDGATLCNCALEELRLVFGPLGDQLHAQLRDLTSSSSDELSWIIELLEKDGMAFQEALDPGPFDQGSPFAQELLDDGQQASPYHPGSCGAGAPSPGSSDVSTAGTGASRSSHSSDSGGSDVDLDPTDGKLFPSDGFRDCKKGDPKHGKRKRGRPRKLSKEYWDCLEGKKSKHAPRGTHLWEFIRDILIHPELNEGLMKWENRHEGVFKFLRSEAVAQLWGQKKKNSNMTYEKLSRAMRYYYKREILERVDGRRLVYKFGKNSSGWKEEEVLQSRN
An outline of the steps: as §1

Experiment [13] concerns the target T10, ERF (Homo sapiens, UniProt P50548 1-548).
T10 sequence: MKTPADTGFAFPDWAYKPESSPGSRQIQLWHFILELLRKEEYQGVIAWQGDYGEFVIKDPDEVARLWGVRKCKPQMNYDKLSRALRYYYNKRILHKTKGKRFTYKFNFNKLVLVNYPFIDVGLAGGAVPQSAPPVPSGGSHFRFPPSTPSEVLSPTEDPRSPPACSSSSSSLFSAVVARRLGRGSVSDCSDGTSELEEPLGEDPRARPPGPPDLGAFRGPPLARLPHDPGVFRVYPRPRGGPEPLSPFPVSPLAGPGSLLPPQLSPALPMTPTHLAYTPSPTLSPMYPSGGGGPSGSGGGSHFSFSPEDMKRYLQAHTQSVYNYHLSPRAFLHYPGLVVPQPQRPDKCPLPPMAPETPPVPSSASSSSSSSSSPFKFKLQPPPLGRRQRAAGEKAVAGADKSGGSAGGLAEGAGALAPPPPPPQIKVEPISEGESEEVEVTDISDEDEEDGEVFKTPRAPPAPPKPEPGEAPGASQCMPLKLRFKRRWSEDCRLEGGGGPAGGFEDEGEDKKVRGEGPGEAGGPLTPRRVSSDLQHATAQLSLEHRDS
A digest of the protocol:
as §1

Experiment [14] deals with T11, ETV3L (Homo sapiens, UniProt Q6ZN32 1-361).
T11 sequence: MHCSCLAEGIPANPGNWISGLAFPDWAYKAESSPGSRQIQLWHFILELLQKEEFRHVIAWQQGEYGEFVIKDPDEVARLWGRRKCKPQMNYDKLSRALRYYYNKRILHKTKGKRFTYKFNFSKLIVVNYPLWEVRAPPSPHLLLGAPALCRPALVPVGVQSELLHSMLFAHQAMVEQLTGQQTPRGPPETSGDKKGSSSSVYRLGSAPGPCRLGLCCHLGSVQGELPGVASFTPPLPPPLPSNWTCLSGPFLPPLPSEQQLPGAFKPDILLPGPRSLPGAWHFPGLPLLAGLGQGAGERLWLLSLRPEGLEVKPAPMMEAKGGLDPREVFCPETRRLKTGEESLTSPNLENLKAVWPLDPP
A digest of the protocol:
as §1

Experiment [15] has as its target T12, ETS2 (Homo sapiens, UniProt P15036 1-469).
T12 sequence: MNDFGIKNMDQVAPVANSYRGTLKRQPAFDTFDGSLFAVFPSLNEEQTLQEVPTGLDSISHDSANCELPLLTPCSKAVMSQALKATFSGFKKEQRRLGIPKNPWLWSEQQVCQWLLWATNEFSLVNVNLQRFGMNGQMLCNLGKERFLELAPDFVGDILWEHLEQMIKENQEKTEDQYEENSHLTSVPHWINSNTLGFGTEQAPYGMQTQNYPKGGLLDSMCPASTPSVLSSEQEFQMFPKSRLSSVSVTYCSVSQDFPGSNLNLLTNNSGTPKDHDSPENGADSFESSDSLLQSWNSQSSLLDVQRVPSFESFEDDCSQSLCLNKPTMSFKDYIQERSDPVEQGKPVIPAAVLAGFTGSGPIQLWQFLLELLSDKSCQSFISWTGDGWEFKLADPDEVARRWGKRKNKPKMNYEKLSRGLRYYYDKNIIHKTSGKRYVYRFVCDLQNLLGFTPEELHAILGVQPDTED
A digest of the protocol: as §1

Experiment [16] concerns the target T13, ETV7 (Homo sapiens, UniProt Q9Y603 1-341).
T13 sequence: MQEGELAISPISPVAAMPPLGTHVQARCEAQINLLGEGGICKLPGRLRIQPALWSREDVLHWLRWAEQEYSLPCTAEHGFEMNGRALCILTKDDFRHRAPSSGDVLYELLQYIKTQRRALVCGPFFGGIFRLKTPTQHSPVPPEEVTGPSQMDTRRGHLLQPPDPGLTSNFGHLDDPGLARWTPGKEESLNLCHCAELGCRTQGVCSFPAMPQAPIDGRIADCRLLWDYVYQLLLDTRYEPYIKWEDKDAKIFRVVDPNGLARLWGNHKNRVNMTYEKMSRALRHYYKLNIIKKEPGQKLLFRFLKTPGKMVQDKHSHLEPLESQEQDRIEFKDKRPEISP
An outline of the steps:
as §1

In experiment [17] the target is ETV6 (Homo sapiens, UniProt P41212 1-452). A digest of the protocol: as §1
Sequence of ETV6 (P41212 whole entry): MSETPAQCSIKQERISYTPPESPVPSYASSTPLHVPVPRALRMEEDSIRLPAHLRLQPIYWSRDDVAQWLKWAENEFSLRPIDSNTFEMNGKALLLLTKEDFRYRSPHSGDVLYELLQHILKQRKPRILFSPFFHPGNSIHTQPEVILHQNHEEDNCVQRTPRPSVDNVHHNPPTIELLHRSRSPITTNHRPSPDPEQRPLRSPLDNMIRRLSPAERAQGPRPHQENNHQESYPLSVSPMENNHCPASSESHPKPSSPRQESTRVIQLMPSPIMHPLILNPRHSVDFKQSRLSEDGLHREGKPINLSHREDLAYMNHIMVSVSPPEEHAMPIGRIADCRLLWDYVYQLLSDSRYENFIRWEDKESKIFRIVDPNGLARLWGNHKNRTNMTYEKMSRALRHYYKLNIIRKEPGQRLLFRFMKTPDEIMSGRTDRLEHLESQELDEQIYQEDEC

Sequence of ELF4 (Q99607 whole entry): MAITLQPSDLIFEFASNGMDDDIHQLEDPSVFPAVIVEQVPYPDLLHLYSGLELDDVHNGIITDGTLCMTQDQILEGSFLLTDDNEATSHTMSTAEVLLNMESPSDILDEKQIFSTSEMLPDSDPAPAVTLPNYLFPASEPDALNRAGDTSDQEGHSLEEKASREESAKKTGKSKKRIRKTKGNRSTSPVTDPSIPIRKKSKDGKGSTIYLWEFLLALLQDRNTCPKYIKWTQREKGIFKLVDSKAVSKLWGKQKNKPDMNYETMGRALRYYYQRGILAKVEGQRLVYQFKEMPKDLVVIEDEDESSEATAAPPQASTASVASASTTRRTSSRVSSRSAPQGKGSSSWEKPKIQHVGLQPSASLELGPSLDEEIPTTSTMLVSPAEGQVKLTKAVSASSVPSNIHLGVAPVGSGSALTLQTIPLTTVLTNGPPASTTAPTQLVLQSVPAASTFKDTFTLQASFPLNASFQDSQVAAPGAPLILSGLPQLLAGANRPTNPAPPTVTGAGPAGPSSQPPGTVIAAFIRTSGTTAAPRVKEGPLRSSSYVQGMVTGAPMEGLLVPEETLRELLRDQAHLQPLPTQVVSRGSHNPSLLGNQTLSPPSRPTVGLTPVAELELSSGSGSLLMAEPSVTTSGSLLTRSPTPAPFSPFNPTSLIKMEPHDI
Sequence of ELF1 (P32519 whole entry): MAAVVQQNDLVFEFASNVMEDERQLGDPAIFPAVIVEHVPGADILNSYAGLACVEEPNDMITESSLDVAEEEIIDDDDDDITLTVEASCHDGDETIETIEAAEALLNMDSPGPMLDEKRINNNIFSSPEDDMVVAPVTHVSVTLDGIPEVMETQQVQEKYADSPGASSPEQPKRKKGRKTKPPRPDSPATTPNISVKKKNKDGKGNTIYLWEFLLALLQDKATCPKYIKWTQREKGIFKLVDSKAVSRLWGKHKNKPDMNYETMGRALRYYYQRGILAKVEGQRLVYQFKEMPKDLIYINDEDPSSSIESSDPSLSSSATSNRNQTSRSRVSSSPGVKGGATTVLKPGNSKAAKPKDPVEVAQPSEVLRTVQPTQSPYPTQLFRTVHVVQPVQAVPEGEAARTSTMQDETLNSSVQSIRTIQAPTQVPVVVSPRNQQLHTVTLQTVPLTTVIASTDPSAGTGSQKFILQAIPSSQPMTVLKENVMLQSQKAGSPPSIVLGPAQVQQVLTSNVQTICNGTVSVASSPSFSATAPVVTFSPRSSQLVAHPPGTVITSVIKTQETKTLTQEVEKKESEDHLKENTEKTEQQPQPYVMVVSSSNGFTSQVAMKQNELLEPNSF
Sequence of SPIB (Q01892 whole entry): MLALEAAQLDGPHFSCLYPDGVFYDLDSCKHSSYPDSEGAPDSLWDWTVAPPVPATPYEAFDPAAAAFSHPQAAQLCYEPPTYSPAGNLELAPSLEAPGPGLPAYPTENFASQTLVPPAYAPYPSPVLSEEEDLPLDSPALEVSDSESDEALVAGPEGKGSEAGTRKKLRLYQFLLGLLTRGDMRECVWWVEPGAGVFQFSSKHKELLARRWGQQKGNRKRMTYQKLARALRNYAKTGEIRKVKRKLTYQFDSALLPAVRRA

For the sequence CATTGC, the binding signal was 1.22 fold enrichment (6-mer frequency, TF over GST control) in experiment [1]; 1.08 fold enrichment (6-mer frequency, TF over GST control) in experiment [2]; 1.11 fold enrichment (6-mer frequency, TF over GST control) in [3]; 1.09 fold enrichment (6-mer frequency, TF over GST control) in experiment [4]; 1.15 fold enrichment (6-mer frequency, TF over GST control) in experiment [5]; 1 fold enrichment (6-mer frequency, TF over GST control) in experiment [6]. The binding signal in experiment [7] was 1.15 fold enrichment (6-mer frequency, TF over GST control); in [8], 1.16 fold enrichment (6-mer frequency, TF over GST control); in experiment [9] it was 1.11 fold enrichment (6-mer frequency, TF over GST control); in experiment [10] it was 1.04 fold enrichment (6-mer frequency, TF over GST control); in [11] it was 1.3 fold enrichment (6-mer frequency, TF over GST control); in [12], 1.04 fold enrichment (6-mer frequency, TF over GST control). For the same sequence, the binding signal in experiment [13] was 1.11 fold enrichment (6-mer frequency, TF over GST control); in experiment [14] it was 1.08 fold enrichment (6-mer frequency, TF over GST control); in experiment [15] it was 1.17 fold enrichment (6-mer frequency, TF over GST control); in experiment [16], 1.14 fold enrichment (6-mer frequency, TF over GST control); in experiment [17], 1.09 fold enrichment (6-mer frequency, TF over GST control).
